The source of these data is PMC12136788.

Residue numbers refer to the chain shown, from its start. In all, about 5,800 sequences were measured (“enrichment r”: median about 0.54, highest 2% from about 16 on). What follows is part of a selection rich in the highest values, with near analogues and random picks from the rest.

B1: chr2:205797254:205797461:+|3pUTR|ENSG00000118257|msi1|FALSE|unique (ssRNA)
RNA: GGGAGUUCUACAGUCCGACGAUCUCACCCUCCCAUGAUGCGCAGUGUUCAGAAAGCUGGUAAGUCCUAGGGAUUUCCAGAAGUAGCCUGCAGAAGAAGGUAAGUUUGAAAGCCACUCCAGGGGUCCUGAUGCUGUCAUGCUCACAACAGAGGAUUGAGCAUCA
B2: ENSG00000107863:be:win_2651|CDS|ENSG00000107863|bound_else_gene|NA|bound_elsewhere_windowed (ssRNA)
RNA: GGGAGUUCUACAGUCCGACGAUCAGGGUCUGGAUGAUUACAGAGAAGAUGCAAAAUUGUCCUUUAAGCACGUAUCUAGUCUGAAGGGAAUCAAGAUCGCAGACAGCCAAAAGUCAUCAGAAGACUCUGGGUCCAGAAAAGAUUCAACAGAGGAUUGAGCAUCA
B3: chr10:74136666:74136778:-|CDS|ENSG00000185009|unk|FALSE|unique (ssRNA)
RNA: GGGAGUUCUACAGUCCGACGAUCUUCAGAGGCUGCAAUUAAGGAUAAUGUGGUCAUAGUAUAUGAACUCUUAGAAGAAAUGUUAGACAAUGGAUUUCCACUGGCUACCGAAUCUAACAUUUUGAAAGAAUUGAUUAAACCACCCAACAGAGGAUUGAGCAUCA
B4: chr1:94529602:94529703:-|3pUTR|ENSG00000117525|msi1|total|mutant (ssRNA)
RNA: GGGAGUUCUACAGUCCGACGAUCUGGAAGGAAAUUGGGUGCAUUUCCCGGACUUUUCUAACAUAUGUCUAUAAUACCGUGUUCCGGUUCUUUUUUUUUUCAGGAAUACAUUUGGAAAUUCAAAACAAUUGGCAAACUUUGUAUCAACAGAGGAUUGAGCAUCA
B5: chr11:58422334:58423261:-|CDS|ENSG00000172365|control|control|control (ssRNA)
RNA: GGGAGUUCUACAGUCCGACGAUCACACACUAGUGAGGUGAUUCUGGUUUUUAUGUCAAGCUUUAAUAUCUUUUUUGUUCUUCUAGUUAUCUUUAUCUCCUACUUGUUCAUAUUCAUCACCAUCUUGAAGAUGCAUUCAGCUAACAACAGAGGAUUGAGCAUCA
B6: chr12:49764829:49764866:+|3pUTR|ENSG00000139644|msi1_unk|FALSE|overlapping (ssRNA)
RNA: GGGAGUUCUACAGUCCGACGAUCACUUUUAAAGAAAAUACCUAACAGAUUUUUAAUAUAGUUAUCUCUACCACUUUCUUUUCUAGUUUCUUGAUUUUCAGCUCAGGCUGCAUUCUAACUCAUACUGUGAAGACAAAGGUGUUUCAACAGAGGAUUGAGCAUCA
B7: ENSG00000100485:stop:overlap|stop_codon|ENSG00000100485|stop_codon|NA|stop_codon (ssRNA)
RNA: GGGAGUUCUACAGUCCGACGAUCAUAUAUAUACACAUAUAUAUACACACACACACACAUUUUAUGUGUCAGUUUUCAAUAUAUAGUUAACACAAAAGCUCUCAGCUUUUAAUUCAAAUAUAGGGAAUAUUUUUAACUUCACAGCAACAGAGGAUUGAGCAUCA
B8: chr1:93888438:93888539:-|3pUTR|ENSG00000023909|msi1|total|mutant (ssRNA)
RNA: GGGAGUUCUACAGUCCGACGAUCAGAUAUUUUUCCUGUCAUUGAUGAGAUAUAUCAGAGUAACUGGAGCCGCUGGGAUUUACCCGCCGUGUAAAUAAAAUUCACUCUUCAAUACAUGAAUGGAAACUUAAAUUUUUUUUUAUGCAACAGAGGAUUGAGCAUCA
B9: chr12:64147824:64147925:+|3pUTR|ENSG00000196935|unk|FALSE|unique (ssRNA)
RNA: GGGAGUUCUACAGUCCGACGAUCCAUCUCUGUGGUGUCUUUGUUCCUUUCCUUUCAUUCAUCACUACUUUCUCCUUGACAGCUAGCUUGCAUUAAAUAAUGUGAAACUUUUACCUUUAAAAUAUUUUUUUAUCUCACUUUCAUCAACAGAGGAUUGAGCAUCA
B10: chr5:43295829:43295944:-|CDS|ENSG00000112972|unk|FALSE|unique (ssRNA)
RNA: GGGAGUUCUACAGUCCGACGAUCAAUAUCCUAGCUUUAUUCUAAAGUCAAACUUUAAAAUUUCAUGGCUUAUAUGAAUUUCAUAGUUUCCUUGGACUUCUCUUUCAGAGGGAAAUGAUAAAGAUUUUACCUUGAAUGAUUUUGCAACAGAGGAUUGAGCAUCA
B11: chr1:93888438:93888539:-|3pUTR|ENSG00000023909|msi1|FALSE|unique (ssRNA)
RNA: B8 RNA with C69U, C70A, C83U, C84A, C86U, C87A
B12: chr3:125228010:125228111:-|3pUTR|ENSG00000163848|msi1|FALSE|unique (ssRNA)
RNA: GGGAGUUCUACAGUCCGACGAUCAGUUCUCUUCAUAUUUCAUAACUACAUUUCAAUAAUUCUAAACUUUCUACAUUGAUUUUUAGAUACUUAUUUUUCAAGCUUGGUUUCUCAGCUGAUCAGAUGAAUUUAUUCAACUUCAAUCAACAGAGGAUUGAGCAUCA
B13: chr3:125228010:125228111:-|3pUTR|ENSG00000163848|msi1|total|mutant (ssRNA)
RNA: B12 RNA with U83C, A84C
B14: chr1:162785649:162785750:+|3pUTR|ENSG00000162733|unk|FALSE|unique (ssRNA)
RNA: GGGAGUUCUACAGUCCGACGAUCUGAAUGUUGUUUUUUUGAAUGAACAUAAGAUAGAAACAAAAACUUCUCAUCCAGUUAACUAGAGUGAAUGUAGGGAGAAUUGUUUUGCUUGUAACAUGGAGAGUUUAUUUUCAAGUGAGGCAACAGAGGAUUGAGCAUCA
B15: chr15:77046258:77046342:-|3pUTR|ENSG00000140391|msi1_unk|FALSE|overlapping (ssRNA)
RNA: GGGAGUUCUACAGUCCGACGAUCAAAAAUAUUUACUGUAGUCCAAUAAGAUAGCAGCUGUACAAAAUGACUAAAAUAGAUUGUAGGAUCAUAUGGCGUAUAUCUUGGUUCAUCUUCAAAAUCAGAGACUGAGCUUUGAAACUACAACAGAGGAUUGAGCAUCA
B16: chr2:128192346:128192447:+|3pUTR|ENSG00000136731|msi1|FALSE|unique (ssRNA)
RNA: GGGAGUUCUACAGUCCGACGAUCAGAAAAUGAUGUUACCACUAAAAUAUUUUCUCCAAGAAGGCAUACUGUAACAGAAAAGAUAGGUAAGAUAUUUUUUUCCCAAGAAGUAAGAAUUGAUUGUGCUGAAUGUUCAAACUCUGGCAACAGAGGAUUGAGCAUCA
B17: chr16:3727831:3727932:-|CDS|ENSG00000005339|unk|FALSE|bound_elsewhere (ssRNA)
RNA: GGGAGUUCUACAGUCCGACGAUCCGUCUCACCCCAGACUGGUUCCCCCCACCCCGGACUCGCAGUCACCAUGGCCAGCUCCAUAGAUCAGGGACACUUGGGGAACCCCGAACAGAGUGCAAUGCUCCCCCAGCUGAACACCCCCAACAGAGGAUUGAGCAUCA
B18: chr16:30193532:30193793:-|CDS|ENSG00000169627|control|control|control (ssRNA)
RNA: GGGAGUUCUACAGUCCGACGAUCGCCUUAGUAAGGGCGGAAGUGAGUUUUCCAGCGGAAGUGGCUCCUGUAAGGCAGCAAGGUAGCGUGGCCGGCGCCCGAGCUGGGGUUGUGUCCCUGCUGGGCUGCCGUUCCAGCUGGACUCAACAGAGGAUUGAGCAUCA
B19: chrX:101412715:101412817:+|CDS|ENSG00000126945|unk|FALSE|unique (ssRNA)
RNA: GGGAGUUCUACAGUCCGACGAUCGGGUAUGGAGGCUAUGAUGACUAUGGUGGCUAUAAUGAUGGAUAUGGCUUUGGGUCUGAUAGAUUUGGAAGAGACCUCAAUUACUGUUUUUCAGGAAUGUCUGAUCAUAGAUACGGAGAUCAACAGAGGAUUGAGCAUCA
B20: chr11:28036422:28036524:-|CDS|ENSG00000121621|unk|FALSE|unique (ssRNA)
RNA: GGGAGUUCUACAGUCCGACGAUCCAGCUCAAUGAUUCUCUUAGCAAAGAACUUCAGCCUAUUGUAUAUACACCAGAAGACUGUAGAAAAGCUUUUCAAAAUCCGUCUACAGUAACCUUAAUGAAACCAUCAUCAUUUACUACACAACAGAGGAUUGAGCAUCA
B21: chr9:83661418:83661519:-|3pUTR|ENSG00000135018|msi1|FALSE|unique (ssRNA)
RNA: GGGAGUUCUACAGUCCGACGAUCUAUAGUUGGGUGACCAGAUUUUGUCCUGCAUCUGUCCAGUUUAUUUGCUUUUUAAACAUUAGCCUAUGGUAGUAAUUUAUGUAGAAUAAAAGCAUUAAAAAGAAGCAAAUCAUUUGCACUCAACAGAGGAUUGAGCAUCA
B22: chr6:98868534:98874277:-|three_prime_utr|ENSG00000112234|control|control|control (ssRNA)
RNA: GGGAGUUCUACAGUCCGACGAUCAUUAAAAUUAAUGUGCUUUGUUGGGGUUUAAUUUUGGGAUUGGUUUUGGGUUUUGUUUUUAGUUGUUUUAAUGGUAAGAAUUAAGACAUUUGUAGAUUUUAAAGAAAAAUAUGAAAUUGUCAACAGAGGAUUGAGCAUCA
B23: chr8:25429562:25429664:-|3pUTR|ENSG00000104756|unk|FALSE|unique (ssRNA)
RNA: GGGAGUUCUACAGUCCGACGAUCAGAAAAGCACUCAUUUAAUAGAUGUAGGGAAACUAGAUAUUGCUGCCUUUUGAAUGGGGUAGGGGGGUUUACCUGGUUUUAUGACCAGGCAUAGUAUCUAUUAUAUUUGCUUUUAAAUAGCAACAGAGGAUUGAGCAUCA
B24: chr5:132541444:132541810:-|three_prime_utr|ENSG00000113525|control|control|control (ssRNA)
RNA: GGGAGUUCUACAGUCCGACGAUCAAAUUGAUAUACUUUUUUCUUAUUUAACUUAACAUUCUGUAAAAUGUCUGUUAACUUAAUAGUAUUUAUGAAAUGGUUAAGAAUUUGGUAAAUUAGUAUUUAUUUAAUGUUAUGUUGUGUCAACAGAGGAUUGAGCAUCA
B25: chr9:83661418:83661519:-|3pUTR|ENSG00000135018|msi1|total|mutant (ssRNA)
RNA: B21 RNA with U26C, A27C, U83C, A84C, U93C, A94C, U105C, A106C
B26: chr11:74334375:74334476:-|3pUTR|ENSG00000165434|msi1|FALSE|unique (ssRNA)
RNA: GGGAGUUCUACAGUCCGACGAUCUUUUUGUUUUAUUUUUAAAAUGUGUAAAACAUCUUUUGUUUUAUAUGCUUUUAAGAAUGUAGAUUGUAAUUUAGGAAAUGGCAUAUAUUCUGCAAAGUGGUAUAAUGUUGUAUAUAUGAACAACAGAGGAUUGAGCAUCA

In this test the target is MSI1 full-length (mouse, UniProt Q61474 1-362). In words: nsRBNS (natural sequence RNA bind-n-seq); RBNS binding buffer (assumed for nsRBNS): 25 mM Tris pH 7.5, 150 mM KCl, 3 mM MgCl2, 0.01% Triton X-100, 500 ug/ml BSA, 20 U/ml SUPERase-In, 4 C; UNK is unkempt and MSI1 is Musashi-1; names of the RNAs are library labels; protein concentration not given here; high values mean tight binding.
Chain of MSI1 full-length (Q61474 whole entry): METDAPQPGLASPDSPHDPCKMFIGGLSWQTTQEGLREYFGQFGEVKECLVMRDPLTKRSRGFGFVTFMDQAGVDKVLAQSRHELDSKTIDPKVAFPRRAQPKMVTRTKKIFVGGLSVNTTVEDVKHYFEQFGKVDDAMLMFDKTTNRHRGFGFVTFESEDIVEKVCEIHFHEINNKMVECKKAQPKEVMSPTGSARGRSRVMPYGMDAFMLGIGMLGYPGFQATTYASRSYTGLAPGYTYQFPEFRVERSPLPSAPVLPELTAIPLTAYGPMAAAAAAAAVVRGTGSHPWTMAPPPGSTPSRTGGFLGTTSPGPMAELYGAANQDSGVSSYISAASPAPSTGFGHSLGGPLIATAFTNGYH
In the case of B1, the binding signal came out at 0.607 enrichment R.

Consider B2, for which the binding signal amounted to 0.365 enrichment R.

B3: the binding signal is 0.651 enrichment R.

As to B4, the binding signal was found to be 0.407 enrichment R.

B5 had a binding signal of 23.6 enrichment R.

In the case of B6, the binding signal came to 3.05 enrichment R.

The molecule B7 returned a binding signal of 2.06 enrichment R.

Molecule B8 came in with a binding signal of 0.484 enrichment R.

Molecule B9 showed a binding signal of 7.22 enrichment R.

Molecule B10 had a binding signal of 0.654 enrichment R.

As for B11, the binding signal was found to be 28.4 enrichment R.

For the molecule B12, the binding signal came out at 5.53 enrichment R.

Molecule B13 showed a binding signal of 18.6 enrichment R.

The molecule B14 yielded a binding signal of 2.65 enrichment R.

In turn, B15 yielded a binding signal of 9.31 enrichment R.

Consider B16, for which the binding signal is 0.593 enrichment R.

For the molecule B17, the binding signal is 0.562 enrichment R.

Turning to B18, the binding signal turned out to be 0.62 enrichment R.

Consider B19, for which the binding signal was 0.771 enrichment R.

B20 gave a binding signal of 0.992 enrichment R.

B21 gave a binding signal of 26.4 enrichment R.

With B22, the binding signal was determined as 21.9 enrichment R.

Regarding B23, the binding signal was determined as 2.16 enrichment R.

The molecule B24 came in with a binding signal of 2.88 enrichment R.

In the case of B25, the binding signal turned out to be 0.203 enrichment R.

As for B26, the binding signal came out at 3.15 enrichment R.
